Results taken from ChEMBL document CHEMBL3988442, “University of Dundee, Small-Polar-MMV Screening Library” (2021).

Target: T1, Arginase-2, mitochondrial (Homo sapiens) (UniProt P78540)
T1 sequence (whole entry): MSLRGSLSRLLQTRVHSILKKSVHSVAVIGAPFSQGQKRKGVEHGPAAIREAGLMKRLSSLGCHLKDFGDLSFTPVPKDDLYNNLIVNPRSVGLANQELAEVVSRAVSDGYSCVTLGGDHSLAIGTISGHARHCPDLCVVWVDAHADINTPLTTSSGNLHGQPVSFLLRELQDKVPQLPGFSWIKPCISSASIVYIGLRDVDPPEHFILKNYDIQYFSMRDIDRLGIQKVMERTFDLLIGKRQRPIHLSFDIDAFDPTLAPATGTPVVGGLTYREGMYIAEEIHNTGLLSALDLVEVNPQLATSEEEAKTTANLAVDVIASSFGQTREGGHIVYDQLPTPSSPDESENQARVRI
Experiment: in vitro enzyme assay to detect the production of urea directly proportional to the activity of Arginase II
Format: functional
Set-up: scale not given: in the data most compounds retested in dose-response had high values
Conditions: 33.3 µM

| Structure (SMILES) | Percent Effect [%] |
| --- | --- |
| CC(C)(C)c1cnc(CN2CCCC2Cn2cccn2)o1 (stereo not drawn) | -0.38 |
| Cc1nc(C)c(C(=O)NCCNC(=O)Cc2ccccc2)s1 | -2.4 |
| CC(C)NC(=O)c1n[nH]c(-n2cnnc2)n1 | -4.05 |
| CC(C)C1CN(C(=O)c2ccc(N3CCCC3)nc2)CCS1 (stereo not drawn) | 0 |
| O=C(NC1CC1)[C@@H]1CCO[C@@H]2CCN(Cc3ccsc3)C[C@H]21 | 3.5 |
| Cc1cc(CN(C)C2CCCN(c3cccnn3)C2)on1 (stereo not drawn) | 1.56 |
| CN(Cc1ccc(F)cc1)C(=O)CN1CCOC(Cn2cncn2)C1 (stereo not drawn) | -1.52 |
| CC(C)COC(C)C(=O)NCc1cc(F)cc(F)c1 (stereo not drawn) | 2.32 |
| COCCC(=O)N1CCN(C)c2ncccc2C1 | -1.38 |
| Cn1cc(N2CCC3(CCN(Cc4nccs4)C3)C2=O)cn1 (stereo not drawn) | 0.319 |
| O=C(CCc1nccs1)N1CCN(c2ccccc2F)CC1 | -6.46 |
| CNC(=O)CCNC(=O)c1cccc(Cn2nc(C)cc2C)c1 | -3.09 |
| Cc1cc(C)cc(OCCC(=O)N2CCCC(n3cncn3)C2)c1 (stereo not drawn) | -5.73 |
| O=C(CSc1ccccc1Cl)NS(=O)(=O)c1ccc2c(c1)OCCO2 | -1.15 |
| O=c1ccc(-c2cccs2)nn1CN1CCCCCC1 | -3.35 |
| O=C(NCCOc1ncc(Cl)cc1Cl)c1ccncc1 | -1.67 |
| COc1cccc(OCC2CCCN(C(=O)c3cnc(C)nc3O)C2)c1 (stereo not drawn) | 11.9 |
| CCc1cccc(NS(=O)(=O)c2cc3c(c(C(=O)O)c2)OCCO3)c1 | -0.645 |
| CC(C)S(=O)(=O)NCC1CCCN(C(=O)c2ccc3c(c2)OCCO3)C1 (stereo not drawn) | 0 |
| Cc1cnccc1CN1C[C@@H](O)[C@H](Oc2cccc(F)c2)C1 | 0.696 |

| Structure (SMILES) | Percent Effect [%] |
| --- | --- |
| CC1CN(C(=O)NCCCn2cncn2)CCO1 (stereo not drawn) | 5.75 |
| CCCc1nc(CN2CCOC(CNc3cccnn3)C2)cs1 (stereo not drawn) | -5.61 |
| Cc1ccc(NC2CCN(C(=O)c3cccn3C)CC2)nn1 | 2.85 |
| Cc1ccc(CNC(=O)Cn2ncc3c2c(C)nn3C)cc1 | -16.4 |
| O=C(N[C@@H]1CN(Cc2ccccc2)C[C@@H]2CCCO[C@@H]21)C1CC1 | -49.3 |
| Fc1ccc(OCCCN2CCOC(Cn3cncn3)C2)cc1 (stereo not drawn) | -3.23 |
| Cc1cc(C)c(CNC(=O)NCC(O)c2cccc(F)c2)c(=O)[nH]1 (stereo not drawn) | -3.96 |
| O=C(CCn1ccc2cc(Br)ccc21)NCc1ccc(C(=O)O)cc1 | -3.55 |
| O=C(NCc1ccc(OCC2CC2)nc1)c1c(F)cccc1F | -11.8 |
| CSc1nccn1-c1cccc(C(=O)NCCCN2CCOCC2)c1 | -2.52 |
| CC(C)c1nn(C)c(N(C)C)c1CNCc1ccc2c(c1)OCO2 | 2.16 |
| CC(Oc1ccccc1C(F)(F)F)C(=O)NCC(N)=O (stereo not drawn) | -1.67 |
| O=c1n(CCSCc2ccccc2F)nc2ccccn12 | 4 |
| Cc1noc(C)c1C1CCCN1C(=O)CN1CC2(CCNCC2)OC1=O (stereo not drawn) | -3.81 |
| CN(CC1CCCO1)C1CCN(CCc2ccccn2)CC1 (stereo not drawn) | 0.924 |
| N#Cc1cccc(S(=O)(=O)NC(=O)COC2CCCC2)c1 | 1.07 |
| COc1cccc(OCC(=O)NS(=O)(=O)c2ccc(C)s2)c1 | 5.32 |
| Cn1ccnc1-c1ccccc1C(=O)N1CCc2c(nc(N)[nH]c2=O)C1 | -6.9 |
| CN(C)C(=O)CN1C[C@@H]2CC[C@H](C1)N(C(=O)CCn1cncn1)C2 | -0.952 |

Target: T2, Proteasome subunit beta (Trypanosoma cruzi) (UniProt O96673)
T2 sequence (whole entry): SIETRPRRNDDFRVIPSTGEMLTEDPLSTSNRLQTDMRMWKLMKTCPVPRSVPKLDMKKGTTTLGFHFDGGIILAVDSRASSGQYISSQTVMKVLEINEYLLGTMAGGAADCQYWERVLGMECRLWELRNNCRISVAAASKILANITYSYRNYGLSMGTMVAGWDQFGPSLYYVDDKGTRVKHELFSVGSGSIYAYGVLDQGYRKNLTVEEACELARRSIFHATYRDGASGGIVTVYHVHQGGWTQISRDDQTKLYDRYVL
Experiment: Trypanosoma cruzi proteasome chymotrypsin-like activity (TcProtChymo) assay.
Format: functional
Set-up: scale not given: in the data most compounds retested in dose-response had high values
Conditions: 9.37 µM

| Structure (SMILES) | Percent Effect [%] |
| --- | --- |
| CC(C)(C)c1cnc(CN2CCCC2Cn2cccn2)o1 (stereo not drawn) | 5.16 |
| Cc1nc(C)c(C(=O)NCCNC(=O)Cc2ccccc2)s1 | 16.7 |
| CC(C)NC(=O)c1n[nH]c(-n2cnnc2)n1 | 2.77 |
| CC(C)C1CN(C(=O)c2ccc(N3CCCC3)nc2)CCS1 (stereo not drawn) | -1.17 |
| O=C(NC1CC1)[C@@H]1CCO[C@@H]2CCN(Cc3ccsc3)C[C@H]21 | 17.5 |
| Cc1cc(CN(C)C2CCCN(c3cccnn3)C2)on1 (stereo not drawn) | 16.2 |
| CN(Cc1ccc(F)cc1)C(=O)CN1CCOC(Cn2cncn2)C1 (stereo not drawn) | 17.6 |
| CC(C)COC(C)C(=O)NCc1cc(F)cc(F)c1 (stereo not drawn) | -0.728 |
| COCCC(=O)N1CCN(C)c2ncccc2C1 | 3.83 |
| Cn1cc(N2CCC3(CCN(Cc4nccs4)C3)C2=O)cn1 (stereo not drawn) | 16.4 |
| O=C(CCc1nccs1)N1CCN(c2ccccc2F)CC1 | -2.05 |
| CNC(=O)CCNC(=O)c1cccc(Cn2nc(C)cc2C)c1 | 10.7 |
| Cc1cc(C)cc(OCCC(=O)N2CCCC(n3cncn3)C2)c1 (stereo not drawn) | -5.21 |
| O=C(CSc1ccccc1Cl)NS(=O)(=O)c1ccc2c(c1)OCCO2 | 9.69 |
| O=c1ccc(-c2cccs2)nn1CN1CCCCCC1 | 7.21 |
| O=C(NCCOc1ncc(Cl)cc1Cl)c1ccncc1 | 9.72 |
| COc1cccc(OCC2CCCN(C(=O)c3cnc(C)nc3O)C2)c1 (stereo not drawn) | 7.24 |
| CCc1cccc(NS(=O)(=O)c2cc3c(c(C(=O)O)c2)OCCO3)c1 | 20.9 |
| CC(C)S(=O)(=O)NCC1CCCN(C(=O)c2ccc3c(c2)OCCO3)C1 (stereo not drawn) | 7.81 |
| Cc1cnccc1CN1C[C@@H](O)[C@H](Oc2cccc(F)c2)C1 | 4.37 |

| Structure (SMILES) | Percent Effect [%] |
| --- | --- |
| CC1CN(C(=O)NCCCn2cncn2)CCO1 (stereo not drawn) | 2.84 |
| CCCc1nc(CN2CCOC(CNc3cccnn3)C2)cs1 (stereo not drawn) | 10.3 |
| Cc1ccc(NC2CCN(C(=O)c3cccn3C)CC2)nn1 | 18.4 |
| Cc1ccc(CNC(=O)Cn2ncc3c2c(C)nn3C)cc1 | 10.2 |
| O=C(N[C@@H]1CN(Cc2ccccc2)C[C@@H]2CCCO[C@@H]21)C1CC1 | 4.96 |
| Fc1ccc(OCCCN2CCOC(Cn3cncn3)C2)cc1 (stereo not drawn) | 3.43 |
| Cc1cc(C)c(CNC(=O)NCC(O)c2cccc(F)c2)c(=O)[nH]1 (stereo not drawn) | 7.36 |
| O=C(CCn1ccc2cc(Br)ccc21)NCc1ccc(C(=O)O)cc1 | 16.2 |
| O=C(NCc1ccc(OCC2CC2)nc1)c1c(F)cccc1F | 15.1 |
| CSc1nccn1-c1cccc(C(=O)NCCCN2CCOCC2)c1 | 16.5 |
| CC(C)c1nn(C)c(N(C)C)c1CNCc1ccc2c(c1)OCO2 | -2.45 |
| CC(Oc1ccccc1C(F)(F)F)C(=O)NCC(N)=O (stereo not drawn) | 12.9 |
| O=c1n(CCSCc2ccccc2F)nc2ccccn12 | 1.7 |
| Cc1noc(C)c1C1CCCN1C(=O)CN1CC2(CCNCC2)OC1=O (stereo not drawn) | 6.9 |
| CN(CC1CCCO1)C1CCN(CCc2ccccn2)CC1 (stereo not drawn) | -0.898 |
| N#Cc1cccc(S(=O)(=O)NC(=O)COC2CCCC2)c1 | 11.3 |
| COc1cccc(OCC(=O)NS(=O)(=O)c2ccc(C)s2)c1 | 10.4 |
| Cn1ccnc1-c1ccccc1C(=O)N1CCc2c(nc(N)[nH]c2=O)C1 | 16.8 |
| CN(C)C(=O)CN1C[C@@H]2CC[C@H](C1)N(C(=O)CCn1cncn1)C2 | 2.76 |
